6 molecules from PubChem BioAssay (Tox21) can be followed below.

Molecules are shown by their SMILES. Results filed as inconclusive are left out. A call without a number means that no potency is given here. The source made the active and inactive calls. The call rests on the fitted dose curve; in most records, active means well fitted cell-killing curve with a large enough effect in the repeat runs; inconclusive means weak or mixed curves, or effect the other way; inactive means flat fitted curve, though single readings scatter.

Assay [1] can be described thus: cAMP Responsive Elements (CRE) small molecule antagonists, cell-based qHTS assay: qHTS cell viability counter screen (AID 2060913). Further: nearly all actives have a fitted effect of over 40% in size. The settings on record: CRE-bla HEK293T viability, CellTiter-Glo luminescence, 5 h; series mostly up to 92.4 µM. Put shortly: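 CRE-bla HEK293T cells were seeded in assay medium with 10% dialyzed FBS, incubated 18 hrs at 37 C, then exposed to compounds plus 0.25 uM final NKH477 for 3 hrs. Viability was read by CellTiter-Glo luminescence after 30 min, in the same wells.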

Assay [2] can be described thus: cAMP Responsive Elements (CRE) small molecule agonists, cell-based qHTS assay: qHTS cell viability counter screen (AID 2060914). Further: nearly all actives have a fitted effect of over 50% in size. The settings on record: CRE-bla HEK293T viability, CellTiter-Glo luminescence, 5 h; series mostly up to 92.4 µM. Put shortly:
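Cytotoxicity was measured as ATP luminescence (CellTiter-Glo, 30 min at room temperature) in the same wells as the CRE-bla FRET read-out. HEK293T CRE-bla cells had 3 h compound exposure at 37C/5% CO2.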
Background: Quantitative high-throughput screening tests each substance at several concentrations.

On to `O=C(c1ccc(Cl)cc1)c1ccc(Cl)cc1`, for which the Potency result in assay [1] and in assay [2] was “inactive” throughout.
With `O=C(/C=C/c1ccccc1)OCCCc1ccccc1`, the Potency result in assay [1] and in assay [2] was “inactive” in each case.
Regarding `CS(=O)(=O)Nc1ccc([N+](=O)[O-])cc1Oc1ccccc1`, the Potency entry in assay [1] and in assay [2] was “inactive” each time.
For `O=C(Cl)c1cccc(C(=O)Cl)c1`, the Potency entry in assay [1] and in assay [2] was “inactive” throughout.
In the case of `O=S(=O)(O)CCO`, the Potency result in assay [1] and in assay [2] was “inactive” in each case.
Consider `Nc1nc(=O)n([C@@H]2O[C@H](CO)[C@@H](O)[C@@H]2F)cc1I`, for which the Potency entry in assay [1] and in assay [2] was “inactive” throughout.
